Paper PMC13494018

B1: d4r4_design_ppi_356_dldesign_0_cycle1_af2pred (protein)
chain: DLEEKAKEGLKKMEEEGKKNPELGKKVKELLEKGKEDGLKGVVEAAKLLTKEAGEEIKPYAAAIVHYERLKK
B2: d4r5_design_ppi_25_dldesign_0_cycle1_af2pred (protein)
chain: EEKEAVKKAAKIIQEMREKGLELIHEAKIKGSKEIAEEGIKKAEELGKKALEAAEKASPEERKKVEEKVEKTLKRIKEEAEKVIKE
B3: d4r4_design_ppi_269_dldesign_0_cycle0_af2pred (protein)
chain: SVEEAKKKNLKIAEEAIKLAEEVAKELEKNEKYKEKAEEFKKKAKELKELKKKGEEDALDATLAGVYGKRLKKKAEEEKKKLEEE
B4: d4r4_design_ppi_253_dldesign_0_cycle1_af2pred (protein)
chain: MEEKKEEARRIVREAREEARKAAAESPEAALKAAEKVKERRKELEEKVDFKTAESASARFEQIIEALKIAAKKLAA
B5: d4r5_design_ppi_34_dldesign_0_cycle1_af2pred (protein)
chain: EEEKLKAAEAAARNLKLAIEAAKTEGKEYGILYMESAVQAGEIVGLGEKVKETKEALEKNPEEGIKLAEELKKEFEAIV
B6: d4r4_design_ppi_394_dldesign_0_cycle1_af2pred (protein)
chain: MEIQKENDAEAGLERAKHAKEVAKKALENKPKLSLEEVAEILKKAAERAEKAAKTEEGKKLAKELKEEAKKVEAELKKAQ
B7: d4r4_design_ppi_344_dldesign_0_cycle1_af2pred (protein)
chain: DPLTLAQEGLTEARYNAKDPEKALAILTATVAAGTAALAALAADPATAPLAAAGLATLARYGAKVGAEILANAKEKEA
B8: d4r4_design_ppi_251_dldesign_0_cycle1_af2pred (protein)
chain: DSDEKAKELLEEAEKYLEEGEKLMEEGKYEEAVLLYRRAQVAALSAELSATTEELKEKAKELLKKAEEKLKEAEEALKKAEEEKK
B9: d4r5_design_ppi_37_dldesign_0_cycle0_af2pred (protein)
chain: GGAVDQVVDNVAKAVGAEAGARIRAAYEEGPEKAIATLEELAARLAAEDPELGAKAAKAARVLRSIVEDEKR
B10: d4r4_design_ppi_481_dldesign_0_cycle1_af2pred (protein)
chain: MADEASAEIRLENAKDAAKIWIKKVEKIDPELAKEYAAKMKEAAKKPDKEGAKKAREIAKEVKKKAEELEKKAKEKEEEKKKEEEEK
B11: d4r4_design_ppi_240_dldesign_0_cycle0_af2pred (protein)
chain: MKEKQEKARAEARAEHVKEAIEKYYKEAAKGDKKEALKKTAEFAKEAAKKAKYPLTKEIALALAEEYAKKAA
B12: d4r4_design_ppi_349_dldesign_0_cycle1_af2pred (protein)
chain: SEAAKYKAQYEATKKQLKETSAKLKEEKKNLSAETYKEYANKLQEARQKSTYYKAKGDYKNALAAMQEALDIAQQALAEAQKAK
B13: d4r4_design_ppi_338_dldesign_0_cycle1_af2pred (protein)
chain: SLNEEAKKEAEKLVEKAKKALKESPEAGEKAVKEMANKYHEYLELGVDKEVVERLRKEAKELKEEVKRKKKELEEEKLA
B14: d4r4_design_ppi_373_dldesign_0_cycle0_af2pred (protein)
chain: AARAAAQKEAVALMAEAAEKAAEKAKKTSVAAEAFRAATKAAQAAASGEKWPEGEAAVEKLKKLDPEAGKIIAEAAAKAKAIMA
B15: d4r4_design_ppi_373_dldesign_0_cycle1_af2pred (protein)
chain: SEKEARIKEAVALMDKAAEEAAEKAKTTELANKAFRAATTAAKAAASGEDWPKGEAAVKELKKADPEAGKIIEEAAKQAAEIIA
B16: d4r4_design_ppi_471_dldesign_0_cycle1_af2pred (protein)
chain: EEAKKVAEEAKKVGKEAAKAGLEKLAAEAFEASYKVKAAYDFYKKNPEKGKEILEEEVKEAKKVIEKAKKEIKKAKAKA
B17: d4r4_design_ppi_410_dldesign_0_cycle0_af2pred (protein)
chain: AAAAAAAQKAEMDRTVAAAERQTAILEKRLKAAGLTALADKVKAALAALKAAAEAGDYEAAKKAAAALAKAAAEAREAVAEKEVKA
B18: d4r4_design_ppi_299_dldesign_0_cycle0_af2pred (protein)
chain: KSELAKKAADETSKALSYIRAFAKYKPEKGKEIEDLLLDEEKMEEAAELAEKAAKEAETEEEKEIAKKAAEHIRKAKEYLEKLK
B19: d4r4_design_ppi_490_dldesign_0_cycle1_af2pred (protein)
chain: AEVEKEAKKAATEAREAVAELRGLAQEAKLKGVEEAKKVAEEAIKEASALLKEAAKEKDPEKALKLAKEAYKVAKEAIKKAKKLLE
B20: d4r4_design_ppi_490_dldesign_0_cycle0_af2pred (protein)
chain: AKTEEEAKKAATEASEAVADLRGYEQEAKIKGNEEAAKVAKEAIKEAAKLAKEAAASKDPKEALKLAKEALKVAKKAIEEVKKLLE
B21: d4r5_design_ppi_7_dldesign_0_cycle1_af2pred (protein)
chain: EESKELRIKAISLLSSAAFYAKTLGPEGKYFEKAAELALTDLEKAIEEAKKALKAAEKLDKELAKRVEKAIEYLKKALE
B22: d4r5_design_ppi_25_dldesign_0_cycle0_af2pred (protein)
chain: EKEEALKKAANIIQKMREEGTAGINEAKVSGSKEIAKEAIKKAEELAKKALEEASKATPEDYEKAKEKVKRILERLKKEAEKVIKE
B23: d4r4_design_ppi_349_dldesign_0_cycle0_af2pred (protein)
chain: SEKEKLLEKYKETLEELRKVRKELAKEKKNLDKETFTKIANELQDARNESAYYKQQGDYKKALEAAEKALEIAKEGLKKAKEAA
B24: d4r5_design_ppi_19_dldesign_0_cycle0_af2pred (protein)
chain: MEEKLKEAAKKVQEAYQLAAENKEKREELRELAKKARESLKEAEKAYKEGKEEEAEKYLEKSFEYNKEAEELYKKTKKEKEEKEKK
B25: d4r4_design_ppi_491_dldesign_0_cycle1_af2pred (protein)
chain: SANKELADAIKEAAKEAQAAANAAKEAYADDPAKAKEFADKMEKKIDEAHNSDLETAKKIAEEAKKEKEKAKAALKKAKA
B26: d4r4_design_ppi_265_dldesign_0_cycle1_af2pred (protein)
chain: SKEEEEAKKTKEEAEKRLKKALEEAKKLGEAEVDAVKQIVEAGKKAAAAAETPKEAAEALAKAAKTAESIIKTAKEAKKR
B27: d4r4_design_ppi_486_dldesign_0_cycle0_af2pred (protein)
chain: MEETIERAKEAAREALEAAREAAKKNAADPEKVKKLAELAQKAQEARAEALAKPEKAEEALKRIEEYLKEAKEILE
B28: d4r4_design_ppi_257_dldesign_0_cycle1_af2pred (protein)
chain: AEAKAAREAEFKALVEKAEAAADAAMAKATTIEEKKAILDLFNEAARHAKRGAANPETAAADLAAAKAKLAEIEAKAKA
B29: d4r4_design_ppi_269_dldesign_0_cycle1_af2pred (protein)
chain: DVEEAREKNLEIAKKAIEEARKVAKEAEKKPEYREKAKELRKEAEELEKLAEEGKKDPLMATLAGVQGRRLLEEARKLRKELEEE
B30: d4r5_design_ppi_34_dldesign_0_cycle0_af2pred (protein)
chain: EEEKKEAAKKAAELIERAIEAAKTEGKEYGIIYMEAAVEAAKKVGLGEKAKEALKALEKDEEEGIKLAKELREEFEKLI
B31: d4r4_design_ppi_486_dldesign_0_cycle1_af2pred (protein)
chain: MEEVVKKAEEAAKKAVEAAREAAKKNAADPEKVKYLAELAQEALEARAVALAKPELAEEELKKIEEKRKKAEEILA
B32: d4r4_design_ppi_411_dldesign_0_cycle1_af2pred (protein)
chain: SAAEVAALEKAARAAIAAALAAAKAALADPSTLAEQKKAAEAALAAAREAAAAARWKDYEVGEALRKELAAAEKEVKATIAEAQKKKE
B33: d4r5_design_ppi_20_dldesign_0_cycle1_af2pred (protein)
chain: MNLEELKKKVKEYTKELGKKAGVSEEEIKELAELAAEAASLSSDTTKEVLEDYAKESSEKVAKVAKETAEYAIEIKKKAR
B34: d4r4_design_ppi_253_dldesign_0_cycle0_af2pred (protein)
chain: MEELREEARRRMREARERAGEAAATSPEAAREAAEEVRRIAEELRKRVDWQTGARAEAQAEQIVEALERAAKAMEA
B35: d4r4_design_ppi_439_dldesign_0_cycle1_af2pred (protein)
chain: AEEEERERRVREAAEWLVEAPVRLANEAALRAGELAGDSDLALEIQALNNYNREEGARAALASPAREVVAEATEEVRRRREAERAAA
B36: d4r4_design_ppi_303_dldesign_0_cycle0_af2pred (protein)
chain: MAERAAIMEEARENAIKAYEYAVKLKKIDPELGKEYMKKIDKLMKEAVEAAKDAEKAKKKAEEIKKLAEEIEKIAKEK
B37: d4r4_design_ppi_471_dldesign_0_cycle0_af2pred (protein)
chain: EEAEKVAKEAREVGKEAAEAGLKKTAAEAFAAANRVRAALAFKKANPEKGQPILEEEVKEAKEVIEKAKKEIAAKKAAA
B38: d4r4_design_ppi_396_dldesign_0_cycle0_af2pred (protein)
chain: AEAAAFAAAKAAAAKAFAEAYEAANALLASGKYKEEAEKGKKELKELAKKLKAAKTAEEAKKVAEEAKKLAEKLKKLLEEAE

biological target: VTCN1, Q7Z7D3
Sequence (Q7Z7D3 whole entry): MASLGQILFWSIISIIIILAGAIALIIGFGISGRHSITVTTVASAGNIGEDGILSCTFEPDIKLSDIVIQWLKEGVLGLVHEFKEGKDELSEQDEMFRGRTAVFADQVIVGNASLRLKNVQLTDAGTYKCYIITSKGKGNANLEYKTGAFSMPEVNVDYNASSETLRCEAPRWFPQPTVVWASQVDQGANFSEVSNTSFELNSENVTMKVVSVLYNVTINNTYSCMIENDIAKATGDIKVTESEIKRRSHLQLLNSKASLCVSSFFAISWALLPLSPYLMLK

Binding in a display sort, inactive:
B1 not found
B2 not found
B3 not found
B4 not found
B5 not found
B6 not found
B7 not found
B8 not found
B9 not found
B10 not found
B11 not found
B12 not found
B13 not found
B14 not found
B15 not found
B16 not found
B17 not found
B18 not found
B19 not found
B20 not found
B21 not found
B22 not found
B23 not found
B24 not found
B25 not found
B26 not found
B27 not found
B28 not found
B29 not found
B30 not found
B31 not found
B32 not found
B33 not found
B34 not found
B35 not found
B36 not found
B37 not found
B38 not found
